About 83,000 compounds went through this panel and 20% of them were active in at least one assay; those are over-represented in the sample as a whole.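 How to read the values: 0–100, growth inhibition (40 = 60% inhibited); 0, no net growth; -100 to 0, cell death (-40 = 40% of starting cells died; -100 = all dead).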 The source made the active and inactive calls. Rule for the calls: active = growth percent below 10; inactive = the rest.
Legend:
Experiment in all cases: NCI-60 one-dose screen, 48 h (100 = growth as untreated, 0 = no growth, -100 = all killed)
Settings in all cases: 10 µM unless noted
HCT-15 colon = tested on: HCT-15 colon
HT29 colon = tested on: HT29 colon
SNB-75 CNS = tested on: SNB-75 CNS
SNB-19 CNS = tested on: SNB-19 CNS
U251 CNS = tested on: U251 CNS
PC-3 prostate = tested on: PC-3 prostate
SK-MEL-5 melanoma = tested on: SK-MEL-5 melanoma
UACC-62 melanoma = tested on: UACC-62 melanoma
LOX IMVI melanoma = tested on: LOX IMVI melanoma
SK-MEL-28 melanoma = tested on: SK-MEL-28 melanoma

Measured: growth

COc1ccc2c(c1)CC[C@H](O)/C2=C/c1cc(OC)c(OC)c(OC)c1
inactive: HCT-15 colon 13.9% | SNB-75 CNS 19.1% | SNB-19 CNS 38.3% | U251 CNS 13.3% | PC-3 prostate 17.8% | UACC-62 melanoma 31.8% | LOX IMVI melanoma 18.2% | SK-MEL-28 melanoma 61.5%
active: HT29 colon 0.825% | SK-MEL-5 melanoma -40%

O=[N+]([O-])c1cccc(-c2nc3cc4nc5ccccc5[nH]c4cc3n2)c1
inactive: HCT-15 colon 99.5% | HT29 colon 100% | SNB-75 CNS 101% | SNB-19 CNS 102% | U251 CNS 98.2% | PC-3 prostate 93.2% | SK-MEL-5 melanoma 96.4% | UACC-62 melanoma 97.5% | LOX IMVI melanoma 99.8% | SK-MEL-28 melanoma 113%

CCOC(=O)C#Cc1c(C(=O)OCC)nnn1Cc1ccc([N+](=O)[O-])cc1
active: HCT-15 colon -20% | HT29 colon 7.68% | LOX IMVI melanoma -0.0172%
inactive: SNB-75 CNS 65.3% | SNB-19 CNS 87.9% | U251 CNS 96.5% | PC-3 prostate 72.7% | SK-MEL-5 melanoma 93.2% | UACC-62 melanoma 76% | SK-MEL-28 melanoma 87%

O=C(CN1CCCCC1)Nc1nc(-c2cc3ccccc3oc2=O)cs1
inactive: HCT-15 colon 102% | HT29 colon 100% | SNB-75 CNS 82.4% | SNB-19 CNS 100% | U251 CNS 97.4% | PC-3 prostate 97.8% | SK-MEL-5 melanoma 96% | UACC-62 melanoma 91.7% | LOX IMVI melanoma 101% | SK-MEL-28 melanoma 102%

O=C(Nc1cccc(-c2ccc(N3CCOCC3)nn2)c1)Nc1cccc(C(F)(F)F)c1
inactive: HCT-15 colon 68.3% | HT29 colon 91.2% | SNB-75 CNS 111% | SNB-19 CNS 86.6% | U251 CNS 71.2% | PC-3 prostate 31.4% | SK-MEL-5 melanoma 41.9% | UACC-62 melanoma 43.2% | LOX IMVI melanoma 70.2% | SK-MEL-28 melanoma 88.7%

O=c1c2cccc3c(N4CCCC4)ccc(c32)c2nc3ccccc3n12
inactive: HCT-15 colon 78.6% | HT29 colon 77.8% | SNB-75 CNS 73% | SNB-19 CNS 76% | U251 CNS 64.7% | PC-3 prostate 67.9% | SK-MEL-5 melanoma 64.5% | UACC-62 melanoma 62.6% | LOX IMVI melanoma 51.7% | SK-MEL-28 melanoma 90.9%

Cn1c(=O)c2nc(/C=C/c3ccccc3)c(=O)[nH]c2n(C)c1=S
inactive: HCT-15 colon 102% | HT29 colon 109% | SNB-75 CNS 105% | SNB-19 CNS 105% | U251 CNS 108% | PC-3 prostate 102% | SK-MEL-5 melanoma 102% | UACC-62 melanoma 92.4% | LOX IMVI melanoma 101% | SK-MEL-28 melanoma 111%

Cc1cccc(/C=C2\CN(C(=O)OC(C)(C)C)C/C(=C\c3cccc(C)c3)C2=O)c1
inactive: HCT-15 colon 76.2% | HT29 colon 46.5% | SNB-75 CNS 74.7% | SNB-19 CNS 95.9% | U251 CNS 63.6% | PC-3 prostate 89% | SK-MEL-5 melanoma 101% | UACC-62 melanoma 81.3% | LOX IMVI melanoma 47.1% | SK-MEL-28 melanoma 104%

O=C(O)CCCN1C(=O)/C(=C/c2cn(-c3ccccc3)nc2-c2ccc([N+](=O)[O-])cc2)SC1=S
inactive: HCT-15 colon 35.8% | HT29 colon 87.1% | SNB-75 CNS 95.7% | SNB-19 CNS 48.9% | U251 CNS 38.2% | PC-3 prostate 56.4% | SK-MEL-5 melanoma 52.7% | UACC-62 melanoma 47% | LOX IMVI melanoma 46.2% | SK-MEL-28 melanoma 49.4%

O=C1Nc2ccccc2/C1=C/c1nc2ccccc2c(=O)[nH]1
inactive: HCT-15 colon 72.6% | HT29 colon 105% | SNB-75 CNS 88.9% | SNB-19 CNS 95.5% | U251 CNS 96.3% | PC-3 prostate 77.7% | SK-MEL-5 melanoma 94.4% | UACC-62 melanoma 96.1% | LOX IMVI melanoma 82.1% | SK-MEL-28 melanoma 109%

OB1OCc2cc(/C=C/c3cccc(C(F)(F)F)c3)ccc21
inactive: HCT-15 colon 17.8% | HT29 colon 25.9% | SNB-19 CNS 20.8% | PC-3 prostate 23.6% | UACC-62 melanoma 19.9% | SK-MEL-28 melanoma 45.5%
active: SNB-75 CNS -19.3% | U251 CNS 0.414% | SK-MEL-5 melanoma -14.1% | LOX IMVI melanoma -72.5%

Clc1cc(Cl)c(Cl)c(-c2nnc(SCc3ccncc3Br)o2)c1
inactive: HCT-15 colon 112% | HT29 colon 102% | SNB-75 CNS 84.4% | SNB-19 CNS 102% | U251 CNS 90.3% | PC-3 prostate 92.4% | SK-MEL-5 melanoma 81.8% | UACC-62 melanoma 89.7% | LOX IMVI melanoma 95% | SK-MEL-28 melanoma 94.4%

CCN1CCN(C(=O)[C@]23CCC(C)(C)C[C@@H]2C2=CC[C@@H]4[C@@]5(C)CCC(=O)C(C)(C)[C@@H]5CC[C@@]4(C)[C@]2(C)CC3)CC1
inactive: HCT-15 colon 33.6% | SNB-75 CNS 15.6% | SNB-19 CNS 71.1% | U251 CNS 46.8% | PC-3 prostate 26.1% | SK-MEL-5 melanoma 49.2% | UACC-62 melanoma 47.3% | LOX IMVI melanoma 43.8% | SK-MEL-28 melanoma 64.3%
active: HT29 colon 8.29%

O=C(/C=C/c1cccs1)Nc1ncc(Cc2ccccc2F)s1
inactive: HCT-15 colon 27.1% | SNB-19 CNS 28.9% | U251 CNS 17% | PC-3 prostate 29.6% | UACC-62 melanoma 16.8% | LOX IMVI melanoma 20.4% | SK-MEL-28 melanoma 54.4%
active: HT29 colon 8.61% | SNB-75 CNS -7.95% | SK-MEL-5 melanoma 6.05%

O=C(/C=C/c1cn(-c2ccccc2)nc1-c1ccc(Cl)cc1)c1ccc(F)cc1
inactive: HCT-15 colon 58.8% | HT29 colon 77% | SNB-75 CNS 74.6% | SNB-19 CNS 76.1% | U251 CNS 76.6% | PC-3 prostate 67.6% | SK-MEL-5 melanoma 86% | UACC-62 melanoma 59% | LOX IMVI melanoma 68.7% | SK-MEL-28 melanoma 106%

CCc1ccc(CCCC(=O)O)cc1
inactive: HCT-15 colon 101% | HT29 colon 101% | SNB-75 CNS 87.9% | SNB-19 CNS 95.7% | U251 CNS 101% | PC-3 prostate 96.8% | SK-MEL-5 melanoma 102% | UACC-62 melanoma 96.8% | LOX IMVI melanoma 99.5% | SK-MEL-28 melanoma 108%

CCOC(=O)c1csc(NC(=O)COc2ccc(/C=C3\Oc4ccccc4C3=O)cc2)n1
inactive: HCT-15 colon 113% | HT29 colon 106% | SNB-75 CNS 81.3% | SNB-19 CNS 87.9% | U251 CNS 91.1% | PC-3 prostate 96.2% | SK-MEL-5 melanoma 98.7% | UACC-62 melanoma 79.6% | LOX IMVI melanoma 78.3% | SK-MEL-28 melanoma 112%

COCCn1cc(-c2nc(-c3cc4cccnc4[nH]3)cs2)c2cc(OC)ccc21
inactive: HCT-15 colon 20.3% | HT29 colon 30.9% | SNB-19 CNS 61.6% | U251 CNS 32.8% | PC-3 prostate 10.4% | SK-MEL-5 melanoma 39.1% | UACC-62 melanoma 49.8% | LOX IMVI melanoma 33.2% | SK-MEL-28 melanoma 62.8%
active: SNB-75 CNS 9.81%

CCOC(=O)c1c2c(n3cccc(F)c13)C(=O)c1ncccc1C2=O
inactive: HCT-15 colon 12.7% | SNB-75 CNS 28.7% | SNB-19 CNS 11.3% | PC-3 prostate 13.7% | SK-MEL-28 melanoma 37.4%
active: HT29 colon 8.73% | U251 CNS -35.5% | SK-MEL-5 melanoma -23% | UACC-62 melanoma -33.4% | LOX IMVI melanoma -20.9%

CC(=O)n1nc(C(=O)OC(C)(C)c2ccccc2)c2ccccc21
inactive: HCT-15 colon 101% | HT29 colon 97.5% | SNB-75 CNS 80.8% | SNB-19 CNS 95.7% | U251 CNS 98.6% | PC-3 prostate 92.3% | SK-MEL-5 melanoma 96.9% | UACC-62 melanoma 93% | LOX IMVI melanoma 91.2% | SK-MEL-28 melanoma 90.4%

N=C(N)c1ccc(-c2ccc(-c3ccccc3)o2)cc1
inactive: SNB-75 CNS 19.8%
active: HCT-15 colon -62.1% | HT29 colon -76.5% | SNB-19 CNS -16.9% | U251 CNS -77.7% | PC-3 prostate -23.3% | SK-MEL-5 melanoma -80.6% | UACC-62 melanoma -70% | LOX IMVI melanoma -89.8% | SK-MEL-28 melanoma -61.1%

Cc1ccc2c(n1)C(=O)C(Br)=C(C1CCCC1)C2=O
inactive: HCT-15 colon 99.5% | HT29 colon 109% | SNB-75 CNS 99.7% | SNB-19 CNS 98.1% | U251 CNS 97.4% | PC-3 prostate 89.9% | SK-MEL-5 melanoma 97.3% | UACC-62 melanoma 98.5% | LOX IMVI melanoma 91.6% | SK-MEL-28 melanoma 117%

COc1ccccc1CNc1c2ccccc2nc2ccccc12
inactive: HCT-15 colon 26% | HT29 colon 17.7% | SNB-75 CNS 63.5% | SNB-19 CNS 35.8% | U251 CNS 38.6% | PC-3 prostate 43.2% | SK-MEL-5 melanoma 59.2% | UACC-62 melanoma 60.5% | LOX IMVI melanoma 18.9% | SK-MEL-28 melanoma 80%

NS(=O)(=O)c1ccc(N=Nc2c(O)n(Cc3ccccc3)c3ccc(Cl)cc23)cc1
active: SNB-75 CNS -9.32%
inactive: HCT-15 colon 88.8% | HT29 colon 94.6% | SNB-19 CNS 40.8% | U251 CNS 81.7% | PC-3 prostate 83.8% | SK-MEL-5 melanoma 80.5% | UACC-62 melanoma 66.6% | LOX IMVI melanoma 97.6% | SK-MEL-28 melanoma 93.2%

O=C1C(=O)N(Cc2ccc(-c3ccccc3)cc2)c2ccc(OC(F)(F)F)cc21
inactive: HCT-15 colon 10.3% | SNB-75 CNS 39.3% | SNB-19 CNS 43.2% | U251 CNS 20.9% | PC-3 prostate 17.4% | SK-MEL-5 melanoma 92.2% | UACC-62 melanoma 62.3% | LOX IMVI melanoma 20.1% | SK-MEL-28 melanoma 82.7%
active: HT29 colon 9.07%

Cc1cn(-c2cc(NC(=O)c3cccc(C#Cc4cccc5[nH]nc(N)c45)c3)cc(C(F)(F)F)c2)cn1
active: UACC-62 melanoma 5.82% | LOX IMVI melanoma 7.02%
inactive: HCT-15 colon 25.8% | HT29 colon 18.4% | SNB-75 CNS 48.1% | SNB-19 CNS 55.5% | U251 CNS 43.7% | PC-3 prostate 20.9% | SK-MEL-5 melanoma 34.5% | SK-MEL-28 melanoma 23.5%

O=C(CN1C(=O)S/C(=C\c2ccccc2)C1=O)Nc1ncc(Cc2ccccc2Cl)s1
inactive: HCT-15 colon 92.3% | HT29 colon 109% | SNB-75 CNS 81.9% | SNB-19 CNS 101% | U251 CNS 95% | PC-3 prostate 79% | SK-MEL-5 melanoma 98.2% | UACC-62 melanoma 85.6% | LOX IMVI melanoma 87.9% | SK-MEL-28 melanoma 119%
